Spn DPM-DC inh = S. pneumoniae DPM-DC inhibition; calls only at 10 µM; purified DPM-DC, PK/LDH coupled NADH fluorescence; actives 0.49% (n = 65,000);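 active means the 320 compounds with the highest percent inhibition in the single-dose primary screen, excluding strongly autofluorescent ones, cut at about 32% in these data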;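 further: kinetic rate of NADH fluorescence loss reporting ADP formed by the decarboxylase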
Spn PMK inh = inhibitors of Streptococcus pneumoniae phosphomevalonate kinase. purified PMK, PK/LDH-coupled NADH absorbance 340 nm. inhibition, % at 10 µM. actives 0.49% (n = 65,000);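 active means top-ranked compounds by inhibition in the single 10 µM screen, taking a fixed number of the strongest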;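 further: 0% = full reaction with DMSO carrier and 100% = background rate without enzyme reaction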
NADH enzymes = inhibition of NAD/NADH coupling enzymes, library profiling; coupled PK/LDH NADH assays, four targets; IC50, µM (titrated, usually from 10 µM), inactives show at the top dose inhibition; actives 0.02% (n = 65,000);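 active means single-dose screening hits from any of four coupled enzyme assays that gave an IC50 when retested across doses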;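 further: the DPM-DC format reads NADH fluorescence rather than 340 nm absorbance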
Autofluor 339 = intrinsic fluorescence of library compounds, ex339/em460 – biochemical, MLSMR library, data from DPM-DC assay, artefact control, profiling panel; compound autofluorescence, ex339/em460 nm, NADH buffer; stronger effect = higher value; 1 = no-compound wells, NADH background; fluorescence fold increase at 10 µM; actives 5.5% (n = 65,000);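 active means at 10 µM, mean starting fluorescence two-fold or more over control wells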;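 further: signal is the first read of a kinetic run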
A340 absorber = compounds absorbing at 340 nm; compound absorbance at 340 nm, fold over control; 65,000 tested, under 10 active; fold change at 10 µM;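 active means at 10 µM dose, initial 340 nm absorbance at least 2 fold that of control wells; inactive means change under 2 fold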;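 further: initial absorbance extrapolated from kinetic A340 decline of NADH oxidation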
Spn MK inh = S. pneumoniae mevalonate kinase inhibition | purified MK, PK/LDH-coupled NADH absorbance 340 nm | inhibition, % at 10 µM | actives 0.48% (n = 65,000);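 active means ranked among the strongest by inhibition in the single 10 µM screen, a fixed top-ranked set picked for dose follow-up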
* marks the source's active call; other numbers are inactive results; i = inactive; . = no result given; + = active, no number. An excerpt weighted towards active compounds, which were near 6.3% of everything screened.

SMILES | Spn DPM-DC inh | Spn PMK inh | NADH enzymes | Autofluor 339 | A340 absorber | Spn MK inh
COc1cccc(-n2c(C)nc3ccccc3c2=O)c1 | i | 9.0 | 4.0% | 1.07 | 1.02 | 2.0
CN1CC=C2C(C#N)=C(N)C(C#N)(C#N)C(c3ccncc3)C2C1 (stereo unspecified) | i | 0.0 | 4.0% | 2.01* | 1.07 | 0.0
CC1(C)CC(=O)C(C2(O)C(=O)NC(=O)NC2=O)=C(O)C1 | i | 17.0 | 6.0% | 1.08 | 0.98 | 0.0
CC(C)(C)n1c(O)c(C=Nc2ccc3c(c2)CCC3)c(=O)[nH]c1=O | i | 10.0 | 12.0% | 2.07* | 1.14 | 0.0
Cc1cc(OCC(=O)Nc2c(C)n(C)n(-c3ccccc3)c2=O)c2c3c(c(=O)oc2c1)CCC3 | i | 10.0 | 7.0% | 2.14* | 1.1 | 2.0
CN(C)C1=NP(N(C)C)(N(C)C)=NC(c2ccccc2)=N1 | i | 19.0 | 9.0% | 1.1 | 1.03 | 9.0
CC(C)OC(=O)c1c(N)n(Cc2ccco2)c2nc3ccccc3nc12 | . | 27.0 | 16.0% | 2.28* | 1.09 | 5.0
CC(=Nc1ccc2c(c1)CCC2)c1c(O)n(C)c(=O)n(C)c1=O | i | 3.0 | 1.0% | 1.15 | 1.08 | 0.0
CCOC(=O)c1c(N)n(CCCOC(=O)c2ccco2)c2nc3ccccc3nc12 | . | 13.0 | 11.0% | 4.01* | 1.11 | 9.0
CCOC(=O)N1CCN(C(C)C(=O)c2c[nH]c3ccccc23)CC1 (stereo unspecified) | i | 0.0 | 0.0% | 1.17 | 1.09 | 1.0
CCCOC(=O)COc1cc(C)cc2oc(=O)c3c(c12)CCC3 | . | 6.0 | 6.0% | 2.22* | 1.03 | 5.0
Cc1cc(OCC(=O)O)c2c3c(c(=O)oc2c1)CCCC3 | . | 1.0 | 3.0% | 2.45* | 1.02 | 8.0
COCCCNC(=O)c1c(NC(=O)c2ccco2)n(Cc2ccccc2)c2nc3ccccc3nc12 | . | 11.0 | 9.0% | 3.82* | 1.1 | 7.0
CN1CCN(c2c[nH]c(=O)[nH]c2=O)CC1 | i | 7.0 | 3.0% | 1.01 | 0.98 | 0.0
COc1cc(C)c(CN2CCN(c3ccccc3)CC2)cc1C | i | 8.0 | 19.0% | 1.07 | 1.05 | 49.0*
CC(=O)OC1C2CCCC1C(N1CCCC1)CC2 (stereo unspecified) | i | 9.0 | 6.0% | 1.08 | 1.01 | 10.0
COCCOC(=O)c1c(N)n(Cc2ccco2)c2nc3ccccc3nc12 | . | 8.0 | 9.0% | 2.33* | 1.05 | 9.0
COc1ccc(Nc2ncc(C(=O)N3CCC4(CC3)OCCO4)c3ccccc23)cc1 | i | 10.0 | 3.0% | 1.09 | 1.11 | 0.0
Oc1ccc(Br)cc1CN1CCN(c2ccccc2)CC1 | i | 0.0 | 1.0% | 1.08 | 1.03 | 3.0
O=c1c2ccccc2[se]n1-c1ccccc1 | + | 100.0* | 55.5µM* | 1.11 | 1.07 | 72.0*
Cc1cccc(C)c1NC1=NCCCCS1 | i | 4.0 | 10.0% | 1.1 | 1 | 10.0
Cc1nn(Cc2ccccc2Cl)c(Cl)c1C(=O)OCC(=O)NCc1ccco1 | i | 0.0 | 1.0% | 1.06 | 0.99 | 6.0
CCOC(=O)c1c(C)n(Cc2ccco2)c2ccc(OC)cc12 | i | 0.0 | 0.0% | 1.13 | 1.08 | 0.0

Compound activity deposited in PubChem BioAssay by SRMLSC.
